Assay results from PubChem BioAssay (NCI).
Several values for one entry are separate records, joined by “and”; a condition that tells them apart may be missing. Equal values may be shown once. About 83,000 compounds went through this panel and 20% of them were active in at least one assay; those are over-represented in the sample as a whole.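 Growth was measured after 48 h exposure to one concentration of compound in 96-well plates. Values under 10 count as active.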 Values without a mark were called inactive. Activity calls are given as the source filed them.

Columns and labels:
Experiment in all cases: NCI-60 one-dose screen, 48 h (100 = growth as untreated, 0 = no growth, -100 = all killed)
Conditions in all cases: 10 µM unless noted
T-47D breast = tested on: T-47D breast
BT-549 breast = tested on: BT-549 breast
MDA-MB-435 melanoma = tested on: MDA-MB-435 melanoma
SW-620 colon = tested on: SW-620 colon
MCF7 breast = tested on: MCF7 breast
HCT-116 colon = tested on: HCT-116 colon
HCC-2998 colon = tested on: HCC-2998 colon
KM12 colon = tested on: KM12 colon

Structure (SMILES) | growth (T-47D breast) | growth (BT-549 breast) | growth (MDA-MB-435 melanoma) | growth (SW-620 colon) | growth (MCF7 breast) | growth (HCT-116 colon) | growth (HCC-2998 colon) | growth (KM12 colon)
O=[n+]1c2ccccc2n([O-])c2cc(Cl)ccc21 | 46.8% | 74.7% | 100% | 53.2% | 28.2% | 28.7% | 93.5% | 79%
CN(C)c1ccc(/C=C/c2nccc3ccccc23)cc1 | 40.2% | 84.1% | 55.7% | 84.1% | 30.6% | 81.5% | 82.9% | 73.3%
CCCCOS(=O)(=O)c1ccccc1 | 106% | 103% | 95.8% | 110% | 102% | 108% | 117% | 109%
CC[n+]1ccc(Nc2ccc(NC(=O)c3ccc(Nc4cc[n+](CC)c5ccc([N+](=O)[O-])cc45)cc3)cc2)cc1 | 46.3% | 92.6% | 74.4% | 92.8% | 36.7% | 65.4% | 104% | 65.5%
CCOC(=O)c1[nH]c(C#N)c(C(=O)OCC)c1C | 96.6% | 109% | 94.4% | 103% | 103% | 103% | 103% | 107%
Oc1ccc(Cl)cc1C(c1cc(Cl)ccc1O)C(Cl)(Cl)Cl | 9.95% (active) | 44.9% | 29.4% | 4.62% (active) | 8.95% (active) | -35.2% (active) | -45.5% (active) | -55.5% (active)
COC(=O)c1ccc(=O)c2nc3/c(=C/O)c(O)cc(=O)c3[nH]c12 | 25.6% | 5.85% (active) | 23.4% | 29.5% | 2.95% (active) | -19% (active) | 24.9% | 31.1%
CCCCCCCCCCCCCCCCCC1=NCCCN1CCO | 103% | 99.9% | 115% | 98.9% | 86.7% | 114% | 93.4% | 106%
CCOc1ccc(C(CN2CCOCC2)C(C)=O)cc1OC (configuration not stated) | 33.2% | 91.2% | 97.6% | 60% | 13.4% | 97.3% | 115% | 93.3%
CCCCN(CCCC)CCCCCCCCCCO | 94.6% | 102% | 107% | 103% | 99% | 90.2% | 103% | 103%
O=C(/C=C/c1ccccc1)c1ccccc1O | 62.6% | 70.5% | 80.6% | 75.1% | 26.7% | 62.9% | 96.3% | 28.2%
CC1=CC(=O)C=CC1(C)C(Cl)(Cl)Cl (configuration not stated) | 89.8% | 103% | 105% | 96.7% | 92.6% | 89.9% | 98.6% | 108%
NC1=C(Br)C(=O)c2ncccc2C1=O | 15.3% | -81.2% (active) | -96.2% (active) | -88.4% (active) | -57.2% (active) | -46.4% (active) | 26.9% | 24.5%
O=C(c1ccccc1)C(Br)[N+](=O)[O-] (configuration not stated) | 65.3% | 92.6% | 96% | 38.8% | 58.8% | 63% | 111% | 100%
Cc1cc2cccnc2c2ncccc12 | 2.22% (active) | 36% | 35.9% | 31.6% | 3.96% (active) | 14% | 29.5% | 28.5%
OC(Cc1cc(CC(O)(C(F)(F)F)C(F)(F)F)nc(CC(O)(C(F)(F)F)C(F)(F)F)c1)(C(F)(F)F)C(F)(F)F | -1.31% (active) | 11.3% | 0.574% (active) | 14.6% | 4.14% (active) | 3.99% (active) | 23.9% | 1.25% (active)
O=[N+]([O-])c1ccc(C2N(Cc3ccc(Cl)cc3)CCN2Cc2ccc(Cl)cc2)cc1 | 90% | 98.2% | 91.5% | 98.1% | 87.3% | 72.8% | 95.4% | 101%
CC(=O)OC1CC2CCC1(C)C2(C)C (configuration not stated) | 99.2% | 112% | 96.4% | 98.1% | 103% | 107% | 108% | 104%
Cc1nnc(N/N=C/c2ccc([N+](=O)[O-])o2)[nH]c1=O | -6.92% (active) | -22.1% (active) | 12% | 18.7% | 3.92% (active) | 9.54% (active) | 22.2% | 14.2%
CN(C)c1ccc(C(C#N)(c2ccccc2)c2ccc(N(C)C)cc2)cc1 | 41.8% | 72.9% | 84.2% | 43.3% | 39.9% | 30.8% | 51.2% | 65.5%
OC(c1cc(-c2ccc(C(F)(F)F)cc2)nc(C(F)(F)F)c1)C1CCCCN1 (configuration not stated) | -69.2% (active) and -89.5% (active) and -17.2% (active) | 52.1% and 93.5% and 85.3% | -63% (active) and -91.8% (active) and 6.26% (active) | -80.4% (active) and -84.6% (active) and -55.6% (active) | -88% (active) and -86.5% (active) and -59.3% (active) | -82% (active) and -96.2% (active) and 3.87% (active) | -66.8% (active) and -95% (active) and -74.6% (active) | -80.1% (active) and -85.2% (active) and -62.3% (active)
CCC1C[N+]2=C(c3cc(OC)c(OC)cc3CC2)c2c1cc1n2CCc2cc(OC)c(OC)cc2-1 (configuration not stated) | 6.69% (active) | 26.7% | 5.51% (active) | 48.8% | 9.71% (active) | 40.4% | 34% | 7.73% (active)
O=C(OC12CC3CC(CC(C3)C1)C2)c1ccc(NCc2cc(O)ccc2O)cc1 | -70% (active) | -81.6% (active) | -46% (active) | -53.8% (active) | 6.06% (active) | -82.9% (active) | -73.6% (active) | -60.7% (active)
N#CC(I)CS(=O)(=O)c1ccccc1 (configuration not stated) | 44.6% | 97% | 109% | 26.3% | 91.5% | -10.5% (active) | 107% | 96.1%
